Consider 1 sequence from article PMC7862700, “An all-to-all approach to the identification of sequence-specific readers for epigenetic DNA modifications on cytosine”.

What all share (experiment): DAPPL (digital affinity profiling via proximity ligation, sequencing); 10 mM Tris-HCl pH 7.5, 50 mM NaCl, 1 mM DTT, 4% glycerol, room temperature, 30 min; GST-TFs on glutathione beads, 16-mer random dsDNA library, 0.1% formaldehyde crosslink after washing; high values mean tight binding
For one experiment, the target named is T1, FEV (Homo sapiens, UniProt Q99581 1-238).
T1 sequence: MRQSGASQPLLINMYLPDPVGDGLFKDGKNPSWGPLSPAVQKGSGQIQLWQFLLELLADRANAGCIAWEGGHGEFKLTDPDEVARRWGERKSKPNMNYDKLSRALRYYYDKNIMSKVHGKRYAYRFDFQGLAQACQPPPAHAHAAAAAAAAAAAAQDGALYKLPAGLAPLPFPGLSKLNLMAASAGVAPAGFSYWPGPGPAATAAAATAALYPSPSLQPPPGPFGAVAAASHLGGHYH
The note with it: protein: recombinant; tags: N-terminal GST; dsDNA, one strand shown. Put shortly: (§1)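 Binding signal is each hexamer's read frequency for a factor divided by its frequency in the tag-only sample. The factors were GST-fused human transcription factors from yeast, captured on glutathione beads, DNA-barcoded and pooled with that sample. Pools were incubated with 200 nmole of a random double-stranded 16-mer DNA library in Tris/NaCl/DTT/glycerol buffer at room temperature for 30 min, then washed, crosslinked with 0.1% formaldehyde, proximity-ligated with BsaI/T4 ligase (1 h, 37 °C), PCR-amplified and sequenced on an Illumina NextSeq500.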

Another experiment concerns the target ETV5 (Homo sapiens, UniProt P41161 1-510). The conditions noted are these: protein: recombinant; tags: N-terminal GST; dsDNA, one strand shown. The essentials: as §1
Another experiment concerns the target HSF1 (Homo sapiens, UniProt Q00613 1-529). The note with it: protein: recombinant; tags: N-terminal GST; chain copies: 3; dsDNA, one strand shown. Put shortly: as §1
The target of the next experiment is T2, SPIC (Homo sapiens, UniProt Q8N5J4 1-248).
T2 sequence: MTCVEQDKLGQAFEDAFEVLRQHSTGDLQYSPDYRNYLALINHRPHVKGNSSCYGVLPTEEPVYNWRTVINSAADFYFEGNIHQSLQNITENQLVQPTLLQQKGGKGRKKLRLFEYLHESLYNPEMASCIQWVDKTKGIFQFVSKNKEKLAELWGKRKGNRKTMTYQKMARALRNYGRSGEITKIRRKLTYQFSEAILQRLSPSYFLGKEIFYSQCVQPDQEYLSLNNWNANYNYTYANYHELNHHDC
The conditions noted are these: protein: recombinant; tags: N-terminal GST; dsDNA, one strand shown. The essentials: as §1

The target of the next experiment is ELF4 (Homo sapiens, UniProt Q99607 1-663). The note with it: protein: recombinant; tags: N-terminal GST; dsDNA, one strand shown. The essentials:
as §1

For another experiment, the target named is T3, ELK4 (Homo sapiens, UniProt P28324-2 1-405).
T3 sequence: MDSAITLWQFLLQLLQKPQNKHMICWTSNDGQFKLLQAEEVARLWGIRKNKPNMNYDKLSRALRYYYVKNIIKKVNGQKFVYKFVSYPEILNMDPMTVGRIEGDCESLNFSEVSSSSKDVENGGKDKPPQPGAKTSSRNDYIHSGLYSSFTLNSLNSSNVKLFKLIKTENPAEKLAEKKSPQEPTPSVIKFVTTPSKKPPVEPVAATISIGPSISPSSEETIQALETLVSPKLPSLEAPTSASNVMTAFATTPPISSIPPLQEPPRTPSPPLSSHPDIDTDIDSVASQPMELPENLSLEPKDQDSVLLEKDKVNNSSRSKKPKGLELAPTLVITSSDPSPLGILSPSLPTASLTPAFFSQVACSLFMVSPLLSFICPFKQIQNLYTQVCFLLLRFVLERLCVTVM
The conditions noted are these: protein: recombinant; tags: N-terminal GST; dsDNA, one strand shown. The essentials:
as §1

The target of another experiment is T4, ETV2 (Homo sapiens, UniProt O00321 1-342).
T4 sequence: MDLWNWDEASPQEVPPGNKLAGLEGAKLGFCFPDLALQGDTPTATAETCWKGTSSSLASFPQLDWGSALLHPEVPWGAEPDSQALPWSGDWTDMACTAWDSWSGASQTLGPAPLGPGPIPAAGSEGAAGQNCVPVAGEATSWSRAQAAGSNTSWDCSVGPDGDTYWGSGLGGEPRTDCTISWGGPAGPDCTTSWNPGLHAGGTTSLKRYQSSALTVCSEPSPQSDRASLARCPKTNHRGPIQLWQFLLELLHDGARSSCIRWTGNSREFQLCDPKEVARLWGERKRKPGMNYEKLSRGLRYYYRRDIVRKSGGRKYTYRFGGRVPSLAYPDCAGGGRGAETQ
The conditions noted are these: protein: recombinant; tags: N-terminal GST; dsDNA, one strand shown. The essentials:
as §1

Another experiment deals with T5, ELF3 (Homo sapiens, UniProt P78545 1-371).
T5 sequence: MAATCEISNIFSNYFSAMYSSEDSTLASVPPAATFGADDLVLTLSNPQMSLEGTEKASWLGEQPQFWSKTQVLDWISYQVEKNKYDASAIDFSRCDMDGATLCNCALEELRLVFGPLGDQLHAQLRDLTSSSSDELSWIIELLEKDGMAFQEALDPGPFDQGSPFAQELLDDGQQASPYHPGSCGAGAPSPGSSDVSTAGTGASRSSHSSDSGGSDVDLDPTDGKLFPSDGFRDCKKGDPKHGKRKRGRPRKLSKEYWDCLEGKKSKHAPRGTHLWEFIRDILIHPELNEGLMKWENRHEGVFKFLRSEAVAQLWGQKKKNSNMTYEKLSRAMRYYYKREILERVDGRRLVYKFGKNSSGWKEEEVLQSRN
The note with it: protein: recombinant; tags: N-terminal GST; dsDNA, one strand shown. The essentials:
as §1

Another experiment addresses CRX (Homo sapiens, UniProt O43186 1-299). The note with it: protein: recombinant; tags: N-terminal GST; dsDNA, one strand shown. The essentials: as §1
A further experiment concerns the target ETV1 (Homo sapiens, UniProt P50549 1-477). The conditions noted are these: protein: recombinant; tags: N-terminal GST; dsDNA, one strand shown. The essentials:
as §1

The next experiment has as its target T6, ERF (Homo sapiens, UniProt P50548 1-548).
T6 sequence: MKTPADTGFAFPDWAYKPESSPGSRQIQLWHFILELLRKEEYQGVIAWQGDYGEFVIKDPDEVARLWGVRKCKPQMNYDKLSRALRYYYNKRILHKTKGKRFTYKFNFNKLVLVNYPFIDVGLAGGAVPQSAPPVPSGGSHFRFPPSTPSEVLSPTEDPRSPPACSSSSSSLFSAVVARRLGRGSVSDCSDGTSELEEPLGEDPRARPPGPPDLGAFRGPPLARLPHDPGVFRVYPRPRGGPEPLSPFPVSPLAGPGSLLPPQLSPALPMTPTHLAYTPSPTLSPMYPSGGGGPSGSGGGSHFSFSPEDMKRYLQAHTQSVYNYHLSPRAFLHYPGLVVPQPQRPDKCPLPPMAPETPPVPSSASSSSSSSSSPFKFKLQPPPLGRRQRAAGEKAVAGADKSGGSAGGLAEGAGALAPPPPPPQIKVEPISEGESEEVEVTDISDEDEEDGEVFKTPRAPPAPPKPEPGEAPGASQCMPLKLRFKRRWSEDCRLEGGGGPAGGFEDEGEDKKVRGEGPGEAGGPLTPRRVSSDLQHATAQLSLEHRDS
The note with it: protein: recombinant; tags: N-terminal GST; dsDNA, one strand shown. The essentials:
as §1

For a further experiment, the target named is T7, ETV3L (Homo sapiens, UniProt Q6ZN32 1-361).
T7 sequence: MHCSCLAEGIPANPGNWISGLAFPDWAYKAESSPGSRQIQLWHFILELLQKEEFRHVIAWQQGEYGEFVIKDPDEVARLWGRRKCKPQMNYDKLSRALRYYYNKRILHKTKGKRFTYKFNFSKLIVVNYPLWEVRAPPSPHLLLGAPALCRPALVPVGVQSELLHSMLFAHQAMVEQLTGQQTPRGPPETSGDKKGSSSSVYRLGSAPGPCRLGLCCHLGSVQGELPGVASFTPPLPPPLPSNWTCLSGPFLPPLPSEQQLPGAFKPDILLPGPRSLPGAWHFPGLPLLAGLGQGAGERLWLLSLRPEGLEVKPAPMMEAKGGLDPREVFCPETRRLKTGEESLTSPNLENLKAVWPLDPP
The note with it: protein: recombinant; tags: N-terminal GST; dsDNA, one strand shown. Put shortly:
as §1

A further experiment addresses T8, ETS2 (Homo sapiens, UniProt P15036 1-469).
T8 sequence: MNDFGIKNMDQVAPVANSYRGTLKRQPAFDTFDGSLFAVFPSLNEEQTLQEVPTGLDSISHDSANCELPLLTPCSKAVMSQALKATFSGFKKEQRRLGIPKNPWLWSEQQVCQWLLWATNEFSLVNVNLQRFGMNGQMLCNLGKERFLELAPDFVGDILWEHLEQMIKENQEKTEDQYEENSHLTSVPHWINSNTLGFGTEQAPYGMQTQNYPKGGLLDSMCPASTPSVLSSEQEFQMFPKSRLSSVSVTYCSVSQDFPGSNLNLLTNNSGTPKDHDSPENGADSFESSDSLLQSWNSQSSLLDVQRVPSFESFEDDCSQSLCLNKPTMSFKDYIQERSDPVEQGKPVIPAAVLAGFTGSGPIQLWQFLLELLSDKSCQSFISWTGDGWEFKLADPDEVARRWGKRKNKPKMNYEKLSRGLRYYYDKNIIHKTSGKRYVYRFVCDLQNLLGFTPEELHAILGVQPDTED
The note with it: protein: recombinant; tags: N-terminal GST; dsDNA, one strand shown. Put shortly:
as §1

The next experiment deals with T9, SPDEF (Homo sapiens, UniProt O95238 1-335).
T9 sequence: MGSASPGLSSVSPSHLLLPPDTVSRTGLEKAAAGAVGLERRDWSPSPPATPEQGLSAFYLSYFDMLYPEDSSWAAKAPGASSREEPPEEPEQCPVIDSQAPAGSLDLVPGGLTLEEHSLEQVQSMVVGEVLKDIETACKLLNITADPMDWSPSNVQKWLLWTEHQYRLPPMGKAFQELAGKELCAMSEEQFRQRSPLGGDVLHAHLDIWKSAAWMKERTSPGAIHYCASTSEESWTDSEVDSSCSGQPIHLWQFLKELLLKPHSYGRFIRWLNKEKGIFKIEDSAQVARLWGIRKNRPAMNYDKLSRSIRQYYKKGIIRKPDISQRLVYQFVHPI
The note with it: protein: recombinant; tags: N-terminal GST; dsDNA, one strand shown. The essentials:
as §1

A further experiment addresses T10, ETV7 (Homo sapiens, UniProt Q9Y603 1-341).
T10 sequence: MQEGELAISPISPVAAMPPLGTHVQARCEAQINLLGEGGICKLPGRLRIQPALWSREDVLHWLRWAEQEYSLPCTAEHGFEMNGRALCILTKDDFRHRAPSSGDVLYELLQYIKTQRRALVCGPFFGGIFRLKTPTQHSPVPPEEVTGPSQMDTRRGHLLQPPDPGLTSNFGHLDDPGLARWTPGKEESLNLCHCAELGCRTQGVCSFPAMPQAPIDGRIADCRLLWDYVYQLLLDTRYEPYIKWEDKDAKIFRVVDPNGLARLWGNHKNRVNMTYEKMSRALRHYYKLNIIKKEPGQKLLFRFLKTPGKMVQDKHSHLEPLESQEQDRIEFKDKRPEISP
The note with it: protein: recombinant; tags: N-terminal GST; dsDNA, one strand shown. Put shortly: as §1

For the next experiment, the target named is T11, ELF5 (Homo sapiens, UniProt Q9UKW6-2 1-255).
T11 sequence: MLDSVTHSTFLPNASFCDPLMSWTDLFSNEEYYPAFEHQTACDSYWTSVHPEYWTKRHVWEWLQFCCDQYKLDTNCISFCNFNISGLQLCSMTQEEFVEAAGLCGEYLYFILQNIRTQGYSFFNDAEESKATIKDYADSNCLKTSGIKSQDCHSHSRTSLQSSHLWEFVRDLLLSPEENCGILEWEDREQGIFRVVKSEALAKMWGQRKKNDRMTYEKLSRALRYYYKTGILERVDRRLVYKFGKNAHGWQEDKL
The note with it: protein: recombinant; tags: N-terminal GST; dsDNA, one strand shown. The essentials:
as §1

The next experiment deals with T12, ETV3 (Homo sapiens, UniProt P41162-2 1-143).
T12 sequence: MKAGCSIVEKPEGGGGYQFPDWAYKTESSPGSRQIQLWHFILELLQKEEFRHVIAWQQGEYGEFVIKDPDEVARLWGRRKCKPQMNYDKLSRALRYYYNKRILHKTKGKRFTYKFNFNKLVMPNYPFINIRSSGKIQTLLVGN
The note with it: protein: recombinant; tags: N-terminal GST; dsDNA, one strand shown. The essentials: as §1

Another experiment addresses ETV6 (Homo sapiens, UniProt P41212 1-452). The conditions noted are these: protein: recombinant; tags: N-terminal GST; dsDNA, one strand shown. The essentials:
as §1

Sequence of CRX (O43186 whole entry): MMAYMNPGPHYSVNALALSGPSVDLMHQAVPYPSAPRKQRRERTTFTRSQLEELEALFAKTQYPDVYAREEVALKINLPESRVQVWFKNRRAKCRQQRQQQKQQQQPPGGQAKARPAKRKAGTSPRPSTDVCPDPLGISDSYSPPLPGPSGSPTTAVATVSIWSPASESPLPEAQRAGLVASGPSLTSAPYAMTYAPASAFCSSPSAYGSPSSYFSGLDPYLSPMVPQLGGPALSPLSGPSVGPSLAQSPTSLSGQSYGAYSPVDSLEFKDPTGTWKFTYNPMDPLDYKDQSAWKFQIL
Sequence of ETV6 (P41212 whole entry): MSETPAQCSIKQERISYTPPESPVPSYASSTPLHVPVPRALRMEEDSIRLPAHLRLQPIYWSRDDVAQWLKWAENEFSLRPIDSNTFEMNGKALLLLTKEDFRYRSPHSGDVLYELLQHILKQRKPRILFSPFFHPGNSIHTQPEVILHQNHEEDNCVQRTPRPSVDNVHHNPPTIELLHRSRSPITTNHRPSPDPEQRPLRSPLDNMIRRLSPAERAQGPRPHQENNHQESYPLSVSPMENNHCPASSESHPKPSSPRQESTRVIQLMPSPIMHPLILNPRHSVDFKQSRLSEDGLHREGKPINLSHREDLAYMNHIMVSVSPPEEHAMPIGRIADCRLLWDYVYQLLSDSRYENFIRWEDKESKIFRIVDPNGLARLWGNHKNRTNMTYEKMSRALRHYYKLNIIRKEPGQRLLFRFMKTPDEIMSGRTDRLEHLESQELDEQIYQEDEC
Sequence of ETV5 (P41161 whole entry): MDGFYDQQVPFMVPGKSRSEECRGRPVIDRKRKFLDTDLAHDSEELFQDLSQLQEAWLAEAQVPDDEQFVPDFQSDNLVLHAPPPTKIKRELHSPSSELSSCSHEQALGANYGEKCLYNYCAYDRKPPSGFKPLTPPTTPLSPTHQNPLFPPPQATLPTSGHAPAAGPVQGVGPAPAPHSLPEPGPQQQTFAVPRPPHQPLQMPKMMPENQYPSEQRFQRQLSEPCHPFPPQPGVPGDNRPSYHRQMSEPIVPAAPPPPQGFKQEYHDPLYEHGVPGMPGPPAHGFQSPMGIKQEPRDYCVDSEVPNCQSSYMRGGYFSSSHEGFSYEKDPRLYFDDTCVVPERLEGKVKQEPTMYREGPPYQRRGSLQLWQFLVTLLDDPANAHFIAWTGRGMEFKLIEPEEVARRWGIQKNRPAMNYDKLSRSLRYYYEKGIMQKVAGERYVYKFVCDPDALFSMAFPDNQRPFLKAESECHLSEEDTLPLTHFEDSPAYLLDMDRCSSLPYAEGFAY
Sequence of ELF4 (Q99607 whole entry): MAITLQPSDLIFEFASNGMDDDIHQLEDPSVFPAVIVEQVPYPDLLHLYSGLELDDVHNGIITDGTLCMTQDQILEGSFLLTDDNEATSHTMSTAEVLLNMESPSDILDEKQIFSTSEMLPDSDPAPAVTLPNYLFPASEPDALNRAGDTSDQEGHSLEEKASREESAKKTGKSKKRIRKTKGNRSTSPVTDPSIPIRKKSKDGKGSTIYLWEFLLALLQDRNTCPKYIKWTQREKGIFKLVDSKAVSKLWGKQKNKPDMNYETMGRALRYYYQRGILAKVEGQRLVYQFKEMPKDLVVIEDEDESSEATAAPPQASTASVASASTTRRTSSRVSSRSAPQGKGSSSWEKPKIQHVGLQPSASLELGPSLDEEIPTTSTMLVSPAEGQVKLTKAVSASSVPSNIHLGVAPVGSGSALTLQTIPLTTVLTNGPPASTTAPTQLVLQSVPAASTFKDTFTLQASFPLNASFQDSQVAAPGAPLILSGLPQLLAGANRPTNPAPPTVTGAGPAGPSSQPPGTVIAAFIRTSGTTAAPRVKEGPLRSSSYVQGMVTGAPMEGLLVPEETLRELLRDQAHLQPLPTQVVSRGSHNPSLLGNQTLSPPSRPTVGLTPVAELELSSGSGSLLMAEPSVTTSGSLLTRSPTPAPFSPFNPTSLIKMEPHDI
Sequence of HSF1 (Q00613 whole entry): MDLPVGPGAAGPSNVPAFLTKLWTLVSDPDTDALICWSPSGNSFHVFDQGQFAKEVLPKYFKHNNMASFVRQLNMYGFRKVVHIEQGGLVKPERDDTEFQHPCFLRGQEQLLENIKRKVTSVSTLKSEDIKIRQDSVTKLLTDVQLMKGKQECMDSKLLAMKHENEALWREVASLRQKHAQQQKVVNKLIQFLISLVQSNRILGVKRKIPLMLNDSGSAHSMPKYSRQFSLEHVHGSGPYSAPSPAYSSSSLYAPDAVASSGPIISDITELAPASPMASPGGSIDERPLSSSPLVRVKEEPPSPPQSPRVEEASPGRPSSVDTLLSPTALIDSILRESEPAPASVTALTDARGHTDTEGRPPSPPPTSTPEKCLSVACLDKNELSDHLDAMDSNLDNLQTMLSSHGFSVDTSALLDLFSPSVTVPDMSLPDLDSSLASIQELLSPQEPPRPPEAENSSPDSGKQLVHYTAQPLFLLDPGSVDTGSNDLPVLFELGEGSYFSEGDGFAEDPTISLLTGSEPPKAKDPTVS
Sequence of ETV1 (P50549 whole entry): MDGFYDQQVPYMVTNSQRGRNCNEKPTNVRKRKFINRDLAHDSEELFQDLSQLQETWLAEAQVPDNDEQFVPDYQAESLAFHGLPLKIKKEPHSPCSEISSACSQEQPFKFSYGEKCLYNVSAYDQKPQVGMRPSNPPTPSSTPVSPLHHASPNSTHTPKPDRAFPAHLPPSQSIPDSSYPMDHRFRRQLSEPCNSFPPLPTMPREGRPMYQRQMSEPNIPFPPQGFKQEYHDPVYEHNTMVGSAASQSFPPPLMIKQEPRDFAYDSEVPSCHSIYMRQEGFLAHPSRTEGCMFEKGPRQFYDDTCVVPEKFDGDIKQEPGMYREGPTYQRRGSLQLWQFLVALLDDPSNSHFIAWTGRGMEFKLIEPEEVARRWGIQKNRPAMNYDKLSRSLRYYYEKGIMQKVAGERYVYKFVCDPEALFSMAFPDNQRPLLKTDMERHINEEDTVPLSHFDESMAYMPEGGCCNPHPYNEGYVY

Consider ACATCC, for which the binding signal is 3.7 fold enrichment (6-mer frequency, TF over GST control) with FEV; 2.77 fold enrichment (6-mer frequency, TF over GST control) with ETV5; 1.06 fold enrichment (6-mer frequency, TF over GST control) with HSF1; 2.43 fold enrichment (6-mer frequency, TF over GST control) with SPIC; 2.28 fold enrichment (6-mer frequency, TF over GST control) with ELF4; 2.29 fold enrichment (6-mer frequency, TF over GST control) with ELK4. Also, the binding signal is 2.61 fold enrichment (6-mer frequency, TF over GST control) with ETV2; 2.38 fold enrichment (6-mer frequency, TF over GST control) in the experiment with ELF3; 1.05 fold enrichment (6-mer frequency, TF over GST control) with CRX; 2.66 fold enrichment (6-mer frequency, TF over GST control) with ETV1; 2.41 fold enrichment (6-mer frequency, TF over GST control) in the experiment with ERF; 2.46 fold enrichment (6-mer frequency, TF over GST control) with ETV3L. Further, the binding signal in the experiment with ETS2 is 2.68 fold enrichment (6-mer frequency, TF over GST control); with SPDEF, 5.32 fold enrichment (6-mer frequency, TF over GST control); with ETV7, 2.28 fold enrichment (6-mer frequency, TF over GST control); with ELF5, 3.25 fold enrichment (6-mer frequency, TF over GST control); in the experiment with ETV3, 2.88 fold enrichment (6-mer frequency, TF over GST control); with ETV6, 2.49 fold enrichment (6-mer frequency, TF over GST control).
